The text below walks through data of PubChem BioAssay (Tox21).

Inconclusive results are not listed. Unmarked numbers belong to inactive results. The source made the active and inactive calls. Unless noted, calls come from the whole dose curve; as a rule, active = well fitted curve in the direction sought with a large enough effect in the repeat runs; inconclusive = weak or mixed curves; inactive = no such curve, though single readings can be large; an effect the other way counts as inactive or inconclusive. Positions of bridges follow the written chain, without caps; N, C: chain ends. Non-standard residues stand in square brackets, D forms with d. Residues, ends and D or L forms follow the SMILES beside them. Orn = NCCC[C@H](N)C(=O)O; Mpa = O=C(O)CCS

Assay [1] can be described thus: qHTS assay to identify aromatase inhibitors - cell viability counter screen (AID 743084;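 note: cells stimulated with testosterone during compound exposure; nearly all actives have a fitted effect of over 55% in size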; note: potency is the fitted concentration of half-maximal effect). (In general: Quantitative high-throughput screening tests each substance at several concentrations.)
Assay [2] concerns the target Aryl hydrocarbon receptor (Homo sapiens) (UniProt P35869). Briefly: qHTS assay to identify small molecule that activate the aryl hydrocarbon receptor (AhR) signaling pathway (AID 743085).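 For activation: HG2L7.5c1 human HepG2 liver cells with stably integrated DRE-driven firefly reporter; series mostly up to about 70 µM.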 Note: nearly all actives have a fitted effect of over 15% in size. Note: potency is the fitted concentration of half-maximal effect. Put shortly:
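Cell line HG2L7.5c1 (human hepatoma, 20× DRE-luc). Plated, 5 h 37C, compound/DMSO added, 24 h 37C. CellTiter-Fluor 30 min 37C → fluorescence; then ONE-Glo 30 min RT → luminescence.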

Assay [3] can be described thus: qHTS assay to identify small molecule that activate the aryl hydrocarbon receptor (AhR) signaling pathway - cell viability counter screen (AID 743086). Note: nearly all actives have a fitted effect of over 45% in size. Note: potency is the fitted concentration of half-maximal effect. In outline:
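HepG2-AhR-luc (HG2L7.5c1) cells, 4000/well, treated 24 h at 37 C with compound; viability measured as CellTiter-Fluor fluorescence after 30 min in the same wells as the luciferase read.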

For assay [4], the target named is Peroxisome proliferator-activated receptor gamma (Homo sapiens) (UniProt P37231). In words: qHTS assay to identify small molecule agonists of the peroxisome proliferator-activated receptor gamma (PPARg) signaling pathway (AID 743094; active = well fitted activation curve with a large enough effect in the signal ratio in the repeat runs, not every such curve was filed as active; the % refers to the signal ratio). In outline:
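Beta-lactamase FRET fluorescence was the read-out after a 1 h room-temperature substrate step, following 17 h compound treatment at 37C of HEK293H cells expressing a UAS-driven bla reporter responsive to PPARg.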

Assay [5] in a line: qHTS assay to identify small molecule phospholipidosis (PLD) inducers (AID 1259344; active = well fitted curve in the direction sought with a large enough effect; an effect the other way counts as inactive or inconclusive). In outline: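 HepG2 cells, 900/well, treated with compound plus LipidTOX Red for 24 h at 37 C; amiodarone positive and DMSO negative controls. Fixed with paraformaldehyde/Hoechst, then high-content imaging scored LipidTOX pit count and integrated intensity per well and per cell.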
% is set by controls: 0 for no effect and ±100 for the full control effect.

Chain of Peroxisome proliferator-activated receptor gamma (Homo sapiens) (P37231 whole entry, looked up): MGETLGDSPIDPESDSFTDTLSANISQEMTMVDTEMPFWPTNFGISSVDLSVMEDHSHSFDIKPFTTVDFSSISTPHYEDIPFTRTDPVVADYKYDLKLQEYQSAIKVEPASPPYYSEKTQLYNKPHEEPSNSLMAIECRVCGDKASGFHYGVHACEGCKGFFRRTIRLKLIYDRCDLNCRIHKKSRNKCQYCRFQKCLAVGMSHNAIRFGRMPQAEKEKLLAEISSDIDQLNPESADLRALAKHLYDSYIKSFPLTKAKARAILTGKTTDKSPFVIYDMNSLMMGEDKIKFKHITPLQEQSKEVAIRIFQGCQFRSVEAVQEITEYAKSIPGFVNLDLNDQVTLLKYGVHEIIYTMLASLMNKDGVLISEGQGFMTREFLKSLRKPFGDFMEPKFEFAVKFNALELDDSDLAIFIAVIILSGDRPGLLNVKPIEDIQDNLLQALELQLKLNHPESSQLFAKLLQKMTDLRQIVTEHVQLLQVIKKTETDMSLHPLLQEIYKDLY
Chain of Aryl hydrocarbon receptor (Homo sapiens) (P35869 whole entry, looked up): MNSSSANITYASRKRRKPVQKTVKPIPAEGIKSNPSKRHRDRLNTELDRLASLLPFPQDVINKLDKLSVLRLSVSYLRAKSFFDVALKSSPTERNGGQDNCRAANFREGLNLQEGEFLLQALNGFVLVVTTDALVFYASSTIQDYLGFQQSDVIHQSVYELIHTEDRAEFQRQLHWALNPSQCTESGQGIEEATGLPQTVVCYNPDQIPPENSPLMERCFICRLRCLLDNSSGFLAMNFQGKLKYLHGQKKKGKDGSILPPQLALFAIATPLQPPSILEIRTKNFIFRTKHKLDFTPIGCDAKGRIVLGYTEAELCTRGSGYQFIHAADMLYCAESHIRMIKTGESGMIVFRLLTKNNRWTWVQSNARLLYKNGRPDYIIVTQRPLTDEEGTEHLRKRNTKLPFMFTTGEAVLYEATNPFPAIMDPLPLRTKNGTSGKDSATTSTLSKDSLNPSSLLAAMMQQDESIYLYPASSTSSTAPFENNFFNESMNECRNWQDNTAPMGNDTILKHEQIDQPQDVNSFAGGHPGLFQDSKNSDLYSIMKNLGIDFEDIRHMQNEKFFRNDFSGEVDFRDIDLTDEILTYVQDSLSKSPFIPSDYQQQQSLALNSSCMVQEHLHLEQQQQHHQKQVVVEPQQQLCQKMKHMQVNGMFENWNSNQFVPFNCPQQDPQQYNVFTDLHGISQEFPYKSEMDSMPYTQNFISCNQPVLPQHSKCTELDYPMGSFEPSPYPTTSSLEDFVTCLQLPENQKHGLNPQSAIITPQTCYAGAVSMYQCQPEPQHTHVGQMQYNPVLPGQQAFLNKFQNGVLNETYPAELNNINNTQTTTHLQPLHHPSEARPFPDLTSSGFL

As for `Cc1c(O)cc2c(c1C)O[C@](C)(CCC[C@H](C)CCC[C@H](C)CCCC(C)C)CC2`, the Potency result in assay [1], in assay [2], in assay [3], in assay [4] and in assay [5] was “inactive” each time.

In the case of `CO/N=C(\C(=O)N[C@@H]1C(=O)N2C(C(=O)OCOC(=O)C(C)(C)C)=C(/C=C\c3scnc3C)CS[C@H]12)c1csc(N)n1`, the Potency result in assay [1], in assay [2], in assay [3] and in assay [4] was “inactive” in each case. For the same compound, the PLD induction in assay [5] was -0.933% [at 7.66 µM].

In the case of `CCOC(=O)CCC(=O)O[C@H]1[C@H](O[C@@H]2[C@@H](C)[C@H](O[C@H]3C[C@@](C)(OC)[C@@H](O)[C@H](C)O3)[C@@H](C)C(=O)O[C@H](CC)[C@@](C)(O)[C@H](O)[C@@H](C)C(=O)[C@H](C)C[C@@]2(C)O)O[C@H](C)C[C@@H]1N(C)C`, the Potency entry in assay [1], in assay [2], in assay [3], in assay [4] and in assay [5] was “inactive” in each case.

With `C=C1c2c(Cl)ccc(O)c2C(O)=C2C(=O)[C@]3(O)C(O)=C(C(N)=O)C(=O)[C@@H](N(C)C)[C@@H]3[C@@H](O)[C@H]12`, the Potency entry in assay [1], in assay [3], in assay [4] and in assay [5] was “inactive” in each case.

As to `CCCC(CCC)C(N)=O`, the Potency result in assay [1], in assay [2] and in assay [4] was “inactive” each time. Moreover, the PLD induction in assay [5] is 0.287% [at 7.66 µM].

Regarding `CCC(c1ccccc1)c1noc(CCN(CC)CC)n1` (stereo not given), the Potency entry in assay [1], in assay [3], in assay [4] and in assay [5] was “inactive” each time.

Regarding `CN(C(=O)CO)c1c(I)c(C(=O)NCC(O)CO)c(I)c(C(=O)NCC(O)CO)c1I` (stereo not given), the Potency result in assay [1], in assay [2], in assay [4] and in assay [5] was “inactive” in each case.

Turning to `CN(CC(=O)N1CCOCC1)Cc1c(Cl)cccc1NC(=O)c1ccccc1`, the Potency entry in assay [1], in assay [4] and in assay [5] was “inactive” throughout. Also, the Potency in assay [2] is 13.3 µM (active).

For the compound `CCOc1ccc(C[C@H]2NC(=O)CCSSC[C@@H](C(=O)N3CCC[C@H]3C(=O)N[C@@H](CCCN)C(=O)NCC(N)=O)NC(=O)[C@H](CC(N)=O)NC(=O)[C@H]([C@@H](C)O)NC(=O)[C@H]([C@@H](C)CC)NC2=O)cc1` ([Mpa][dY](Et)ITNCP[Orn]G-NH2; disulfide 1-6), the Potency result in assay [1], in assay [2], in assay [4] and in assay [5] was “inactive” each time.

For `CCCCCCCC(=O)CC[C@@H]1[C@@H](C/C=C\CCCC(=O)OC(C)C)[C@@H](O)C[C@H]1O`, the Potency result in assay [1], in assay [3], in assay [4] and in assay [5] was “inactive” in each case.

`CC[C@H]1OC(=O)[C@H](C)[C@@H](O[C@H]2C[C@@](C)(OC)[C@@H](O)[C@H](C)O2)[C@H](C)[C@@H](O[C@@H]2O[C@H](C)C[C@H](N(C)C)[C@H]2O)[C@](C)(O)C[C@@H](C)[C@@H]2N[C@@H](COCCOC)O[C@@H]([C@H]2C)[C@]1(C)O`: the Potency result in assay [1], in assay [3], in assay [4] and in assay [5] was “inactive” each time.

`CCN(CC)c1ccc(C(=C2C=CC(=[N+](CC)CC)C=C2)c2ccccc2)cc1`: the Potency in assay [1] was 7.5 µM (active); in assay [3], 5.96 µM (active). Also, in assay [5], the Potency result is “inactive”.

`CCNC(=O)[C@@H]1CCCN1C(=O)[C@H](CCCN=C(N)N)NC(=O)[C@H](CC(C)C)NC(=O)[C@@H](CC(C)C)NC(=O)[C@H](Cc1ccc(O)cc1)NC(=O)[C@H](CO)NC(=O)[C@H](Cc1c[nH]c2ccccc12)NC(=O)[C@H](Cc1cnc[nH]1)NC(=O)[C@@H]1CCC(=O)N1`: the Potency result in assay [1], in assay [3], in assay [4] and in assay [5] was “inactive” each time.

Consider `Nc1ncnc(Nc2ccc(Cl)cc2)n1`, for which the Potency entry in assay [1], in assay [4] and in assay [5] was “inactive” throughout. Moreover, the Potency in assay [2] is 11.9 µM (active).

`CCN(CC)CCOC(=O)c1ccc(N)cc1Cl`: the Potency entry in assay [1], in assay [3], in assay [4] and in assay [5] was “inactive” throughout.

In the case of `CC(=O)O[C@H]1CC[C@@]2(C)C(=CC[C@@H]3[C@@H]2CC[C@]2(C)C(c4cccnc4)=CC[C@@H]32)C1`, the Potency result in assay [1], in assay [3], in assay [4] and in assay [5] was “inactive” throughout.

With `COc1cc(C[C@@H]2NCCc3cc(O)c(O)cc32)cc(OC)c1OC`, the Potency entry in assay [1], in assay [3], in assay [4] and in assay [5] was “inactive” in each case.

For `CC1(C)S[C@@H]2[C@H](NC(=O)C(C(=O)Oc3ccc4c(c3)CCC4)c3ccccc3)C(=O)N2[C@H]1C(=O)O` (stereo not given in full), the Potency entry in assay [1], in assay [3], in assay [4] and in assay [5] was “inactive” each time.

With `Clc1ccc(COC(Cn2ccnc2)c2ccc(Cl)cc2Cl)c(Cl)c1` (stereo not given), the Potency entry in assay [1], in assay [3], in assay [4] and in assay [5] was “inactive” each time.

Take `O=C1O[C@H]2[C@H](O)[C@@H]1OC(O)[C@H]2O` (stereo not given in full): the Potency entry in assay [1], in assay [3], in assay [4] and in assay [5] was “inactive” throughout.

In the case of `CCC(=O)Oc1ccc2c(c1)CC[C@@H]1[C@@H]2CC[C@]2(C)[C@@H](OC(=O)CC)CC[C@@H]12`, the Potency result in assay [1], in assay [2], in assay [4] and in assay [5] was “inactive” in each case.

`COCC1=C(C(=O)OC(C)OC(=O)OC(C)C)N2C(=O)[C@@H](NC(=O)/C(=N\OC)c3csc(N)n3)[C@H]2SC1` (stereo not given in full): the Potency result in assay [1], in assay [3], in assay [4] and in assay [5] was “inactive” each time.

Turning to `C[C@@H]1C[C@H]2C3C[C@H](F)C4=CC(=O)C=CC4(C)[C@@]3(F)[C@@H](O)CC2(C)[C@@]1(O)C(=O)COC(=O)C(C)(C)C` (stereo not given in full), the Potency result in assay [1], in assay [3], in assay [4] and in assay [5] was “inactive” throughout.

Take `COc1cc(S(C)=O)ccc1-c1nc2ncccc2[nH]1` (stereo not given): the Potency entry in assay [1], in assay [4] and in assay [5] was “inactive” each time. The Potency in assay [2] was 2.11 µM (active).

On to `CCC(=O)O[C@H]1CC[C@H]2[C@@H]3CCc4cc(O)ccc4[C@H]3CC[C@]12C`, for which the Potency entry in assay [1], in assay [3], in assay [4] and in assay [5] was “inactive” each time.

For `OC(CN1CCCCC1)c1cc(-c2ccccc2)on1` (stereo not given), the Potency result in assay [1], in assay [3], in assay [4] and in assay [5] was “inactive” each time.

On to `O=C(NOC[C@H](O)CO)c1ccc(F)c(F)c1Nc1ccc(I)cc1F`, for which the Potency result in assay [1], in assay [3], in assay [4] and in assay [5] was “inactive” in each case.
